# Screens as filed in PubChem BioAssay.
# 15-hLO-2 inh: qHTS Assay for Inhibitors of 15-hLO-2 (15-human lipoxygenase 2) | purified 15hLO-2, xylenol orange hydroperoxide absorbance | Potency, µM (series often up to 57.1 µM), for the others: top-dose activity change, negative = inhibition, actives largely listed as inhibitors | 110,000 compounds, 0.56% hits | AID 881, 2007; further: potency means the concentration at half of the fitted maximal effect; nearly all actives have a fitted effect of over 60% in size
#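 Purified human 15hLO-2 (50 nM) preincubated 15 min with compound, then 45 uM arachidonic acid for 90 min at RT in 25 mM Hepes pH 7.5, 0.01% Triton X-100. Hydroperoxide detected by Fe-xylenol orange; 573/405 nm absorbance ratio.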
# PNC inhibitor: High Content Assay for Compounds that inhibit the Assembly of the Perinucleolar Compartment; PC3M PTB-GFP, PNC prevalence imaging, 16 h; active compounds read low; activity change (PNC), negative = inhibition, % at 10 µM; 140,000 compounds, 3.1% hits; AID 2417, 2010;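 active means readout at or below -70, meaning at least 70% loss of cells showing the perinucleolar compartment, a nuclear body marking cancer cells; inconclusive means readout between -30 and a set limit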;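 further: plate controls were DMSO wells for no effect and camptothecin positive control wells for full effect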
#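 Compounds are pinned in duplicate onto adhered PC3M cells stably expressing GFP-tagged PTB and incubated 16 h at 37 C. Cells are then fixed, nuclei stained with Hoechst, and PNC-positive cells counted.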
# ALOX12 inhib: qHTS Assay for Inhibitors of 12-hLO (12-human lipoxygenase); AID 1452, 2008; purified 12-hLO, xylenol orange hydroperoxide absorbance; 150,000 compounds, 0.12% hits; Potency, µM (series often up to 57.1 µM), for the others: top-dose activity change, negative = inhibition, actives largely listed as inhibitors; Polyunsaturated fatty acid lipoxygenase ALOX12 (Homo sapiens), P18054; further: potency means the concentration at half of the fitted maximal effect; nearly all actives have a fitted effect of over 55% in size
# Target sequence (P18054 whole entry, looked up): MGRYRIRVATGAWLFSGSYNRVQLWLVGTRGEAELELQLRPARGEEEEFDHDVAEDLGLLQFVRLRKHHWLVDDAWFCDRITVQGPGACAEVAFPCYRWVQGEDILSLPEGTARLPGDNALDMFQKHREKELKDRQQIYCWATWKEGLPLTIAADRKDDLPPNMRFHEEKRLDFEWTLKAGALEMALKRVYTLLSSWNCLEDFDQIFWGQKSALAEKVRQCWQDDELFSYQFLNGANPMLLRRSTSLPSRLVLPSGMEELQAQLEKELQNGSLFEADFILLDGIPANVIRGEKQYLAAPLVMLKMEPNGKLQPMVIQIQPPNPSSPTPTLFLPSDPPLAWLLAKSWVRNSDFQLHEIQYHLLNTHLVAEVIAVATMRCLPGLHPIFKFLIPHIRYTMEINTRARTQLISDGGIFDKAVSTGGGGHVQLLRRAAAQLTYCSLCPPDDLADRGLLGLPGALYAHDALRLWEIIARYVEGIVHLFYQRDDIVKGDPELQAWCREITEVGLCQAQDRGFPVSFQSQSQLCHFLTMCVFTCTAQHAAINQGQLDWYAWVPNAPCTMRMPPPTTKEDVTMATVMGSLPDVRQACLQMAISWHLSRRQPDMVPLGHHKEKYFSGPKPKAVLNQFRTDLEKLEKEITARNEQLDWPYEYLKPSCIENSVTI
#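 150 nM 12hLO, 25 mM Hepes pH 7.0 + 0.01% Triton X-100; cpd preinc 15 min RT; 40 uM arachidonic acid, 30 min RT; Fe-XO 30 min; A573/A405 ratio as read-out.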
# The depositor's hits bear a star; ? = inconclusive; . = no result shown; ! = not active in a repeat; [ ] = another dose, or the depositor's remark. Most compounds without a hit are left out; they make up all but 3.2% or so of the library. Unless noted, the call rests on the fitted dose curve; in most records, active means well fitted curve in the direction sought with a large enough effect; inconclusive means small, poorly fitted or top-dose-only effect, or another doubt; inactive means no such curve, though single readings can be large; an effect the other way counts as inactive or inconclusive. Unless noted, on the % scale 0 is the no-effect control and ±100 the full control effect.
SMILES,15-hLO-2 inh,PNC inhibitor,ALOX12 inhib
Cc1ccccc1-c1cncnc1N1CCNCC1,6%,.,0%
COc1ccc(CCNC(=O)C2CCN(S(C)(=O)=O)CC2)cc1,5%,48,11%
O=C(Nc1ccccc1OC(=O)c1ccc(Cl)cc1)c1ccc(Cl)cc1,.,-94*,0%
CCCCCCN1N=C(C)C(C(=O)c2ccc(Cl)cc2)C1=O (stereo unspecified),-21%,-3,-25%
O=S(=O)(c1ccc(N2CCOCC2)cc1)N1CCOCC1,-26%,1,0%
COC(=O)c1ccccc1NC(=O)CSc1nc(O)cc(=O)n1C1CCCC1,-23%,-89*,-4%
CCCN1C2CCCC1CC(NC(=O)Nc1cccc(C(C)=O)c1)C2 (stereo unspecified),9%,?,3%
Cc1c(Cl)ccc(S(=O)(=O)N2CCN=C2c2ccccc2)c1Cl,.,48,-2%
CCOC(=O)NCC(C)(C)CNC(=O)OCC,-3%,-117*,-1%
N#Cc1cccc(-c2cc(-n3ccnc3)ncn2)c1,-1%,.,-2%
CCCC(=O)c1cc(F)c(N2CCOCC2)cc1C,2%,20,-4%
Cn1c(SCC(=O)NC(=O)NCc2ccco2)nnc1C(F)(F)F,12%,?,-1%
COc1ccc(-c2nnc3ccc(SCC(=O)Nc4nc5ccccc5s4)nn23)cc1OC,.,-13,-1%
CC1CC(C)CN(C(=S)Nc2ccc3nc4n(c(=O)c3c2)CCCCC4)C1 (stereo unspecified),.,-15,-1%
COc1ccc(S(=O)(=O)Nc2ccc(O)c(Sc3ncn[nH]3)c2)cc1,.,276,-9%
CC(C)(C)OC(=O)[C@H]1[C@H](c2ccc([N+](=O)[O-])cc2)C2(C(=O)c3ccccc3C2=O)C2c3ccccc3C=NN21 (stereo partly specified),.,?,-9%
Cc1ccc(C(=O)NC(=S)Nc2cc(-c3nc4ccccc4s3)ccc2C)cc1,-14%,-109*,2%
CCN(CC)CCCC(C)n1c(-c2ccccc2)nc2c(N(CCOC)CCOC)nc(C)nc21 (stereo unspecified),35%,.,0%
Cc1cccc(C(CC(=O)N2CCCC2)c2ccccc2)c1O (stereo unspecified),-12%,37,0%
COC(=O)CNC(=O)COC(=O)C(Cc1ccccc1)NC(=O)c1ccco1 (stereo unspecified),9%,-115*,6%
O=C(CN1CCCC(O)C1)N1c2ccccc2Sc2ccc(C(F)(F)F)cc21 (stereo unspecified),18%,-13,-6%
CCOC(=O)c1cnc(SCCc2ccccc2)nc1N,10%,61,6%
C=CCC(C)(NCc1ccccc1)C(=O)OCC (stereo unspecified),.,.,-1%
O=C(O)c1ccccc1NCc1ccncc1,-13%,7,-5%
COc1cc(OC)nc(Oc2ccccc2C(=O)Oc2cccc(C)c2)n1,1%,32,-2%
SMILES,15-hLO-2 inh,PNC inhibitor,ALOX12 inhib
CCC(C)C1NC(=O)C(CCNCS(=O)(=O)O)NC(=O)C(NC(=O)C(CCNCS(=O)(=O)O)NC(=O)C(NC(=O)C(CCNCS(=O)(=O)O)NC(=O)CCCCC(C)C)C(C)O)CCNC(=O)C(C(C)O)NC(=O)C(CCNCS(=O)(=O)O)NC(=O)C(CCNCS(=O)(=O)O)NC(=O)C(C(C)CC)NC1=O (stereo unspecified),4µM*,.,?
Brc1ccc(-c2nnc3n2-c2ccccc2CC3)cc1,2%,17,-1%
O=C(NC1CCCCCCC1)C1CCC(CNc2c(N3CCCC3)c(=O)c2=O)CC1 (stereo unspecified),.,-119*,4%
CCn1c(-c2ccc(C)cc2)n[nH]c1=S,-6%,10,-5%
CCCCCCCCCCCCCCCCCC(=O)OCC(C)O (stereo unspecified),-3%[0.0915 µM],.,0%[0.00818 µM]
Cc1nc2ccccn2c1C(=O)/C=C/c1ccc(F)cc1,14%,-95*,-8%
CCCn1nnc(NC(=O)c2ccc(Br)cc2)n1,-1%,?,-1%
Cc1ccc(-n2nnnc2SCC(=O)N2CCc3ccccc3C2)cc1,.,-100*,-4%
CCCCN(C(=O)CSc1nnc(-c2ccccc2OC)n1C)c1c(N)n(Cc2ccccc2)c(=O)[nH]c1=O,.,27,-8%
CN(C)c1ccc(C(=O)c2ccc(N(C)C)c3ccccc23)cc1,.,-103*,-3%
O=C(C1CCCN1C(=O)c1cccs1)N1CCc2ccccc21 (stereo unspecified),0%,-98*,-1%
Cc1ccccc1Cn1c(=O)n(CC2CCC(C(=O)NCCc3ccccc3)CC2)c(=O)c2ccccc21 (stereo unspecified),.,19,-4%
COC(=O)Cn1c(=NC(=O)C2COc3ccccc3O2)sc2cc(S(N)(=O)=O)ccc21 (stereo unspecified),.,-134*,-2%
FC(F)(F)c1cc(CN2CC3(CCNCC3)C2)cc(C(F)(F)F)c1,68%,.,5%
O=C(c1ccccc1C(=O)N1CCN(c2ccccc2)CC1)N1CCN(c2ccccc2)CC1,-3%,-9,0%
Cc1ccc(N=Cc2c(O)n(-c3cc(Cl)ccc3N3CCOCC3)c(=O)c3ccccc23)cc1C,-2%,-27,-5%
S=C(NNc1ccnc2cc(Cl)ccc12)Nc1ccccc1Cl,.,16,-16%
CCOC(=O)c1ccc(N2CSC3=C(C#N)C(c4ccc(OC)cc4OC)CC(=O)N3C2)cc1 (stereo unspecified),-13%,-18,?
COc1cc(/C=N/NC(=O)C(=O)/C=C2\NC3(CCCC3)Cc3ccccc32)ccc1O,.,17,0%
CCOc1cc(CNn2cn[nH]c2=S)cc(Cl)c1OCc1ccccc1F,.,-28,-30%
CC(C)NC(=O)NC(=O)COC(=O)c1ccc(OC(F)(F)F)cc1,.,-89*,1%
COCCN(CCOC)c1nc(C)nc2c1nc(-c1ccccc1)n2CC1CCN(C)CC1,30%,.,-2%
COc1ccc(-c2nc(CSCC(=O)NCc3ccc4c(c3)OCO4)c(C)o2)cc1,3%,31,-5%
O=C(N/N=C/c1ccc(O)cc1O)c1cc(-c2ccccc2)n[nH]1,.,.,-5%
Cc1c(-n2c(SCC(=O)O)nnc2-c2ccccc2Cl)c(=O)n(-c2ccccc2)n1C,-2%,-97*,3%
SMILES,15-hLO-2 inh,PNC inhibitor,ALOX12 inhib
OCCN(CCO)c1nc(N2CCCCC2)c2nc(N(CCO)CCO)nc(N3CCCCC3)c2n1,20µM*!,-5,-2%
CCc1ccc(/C=N/NC(=O)c2cc(-c3ccncc3)nc3ccccc23)s1,.,-110*,3%
Cc1ccc(NC(=O)/C=C/c2ccc([N+](=O)[O-])s2)c(C)c1,.,-98*,-3%
COc1ccccc1-n1cnnc1SC(C)C(=O)Nc1cccc([N+](=O)[O-])c1 (stereo unspecified),.,3,-2%
CCC(C)(C)n1nnnc1C(c1ccc(C)cc1)N1CCN(Cc2ccc3c(c2)OCO3)CC1 (stereo unspecified),.,-10,-3%
CCOc1ccc(C(=O)NC(=S)Nc2cccc(NC(=O)c3ccco3)c2)cc1[N+](=O)[O-],.,9,?
CC(=O)Nc1ccc2nc(C)n(Cc3ccc(Cl)cc3)c(=O)c2c1,.,-90*,-5%
CCC(=O)Nc1ccc(C(=O)NNC(=O)Cc2ccccc2)cc1,.,3,0%
CCNC(=S)Nc1ccc(OCC)cc1,.,-86*,-1%
